eIF4E 4G PPI = eIF4E/eIF4G interaction inhibition in translation initiation; P63073+Q04637; TR-FRET eIF4E-eIF4GI(517-606) binding, 2 h; inhibition, % at 21.7 µM; 0.37% of 220,000 active;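 active = inhibition above about 30%, limit read from the data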
PfM18AAP inh = PfM18AAP enzyme inhibition; recombinant PfM18AAP, H-Glu-NHMec fluorogenic cleavage; inhibition, % at 7.35 µM; 1.2% of 290,000 active;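 active = inhibition above the campaign mean inhibition over all tested compounds plus 3 SD, cut at about 28% in these data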
PABP polyA inh = PABP-poly(A) binding inhibition; 1% of 290,000 active; P11940; inhibition, % at 35 µM; AID 2014; PABP-poly(A) RNA binding, fluorescence polarization;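 note: calls also rest on retests at 20 µM and on dose response follow-up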
MLLE-PAM2 inh = inhibitors of microRNA-mediated deadenylation, human PABP1 MLLE binding; GST-MLLE / FITC-PAM2 fluorescence polarization; inhibition, % at 20 µM; 0.36% of 360,000 active; in the data active = inhibition above about 35%, passing the limit was not always enough
eIF4H FP inh = inhibitors of RNA binding by human eIF4H. Q15056. eIF4H fluorescence polarization binding assay. inhibition, % at 35 µM. 0.94% of 290,000 active. AID 2012;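 note: calls also rest on retests at 20 µM and on dose response follow-up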
PERK inhibitor = inhibitors of human PERK kinase. Q9NZJ5. CHO PERK-DD fusion, SEAP luminescence translation reporter. inhibition, % at 5.6 µM. 0.17% of 220,000 active. AID 1416;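 active = inhibition above the mean inhibition of all tested compounds plus 3 SD, set separately per screening campaign, cut at about 2.9% in these data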;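 note: PERK kinase domain activated by AP20187 dimerizer at 100 nM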
Hits are given with their value. An excerpt weighted towards active compounds, which were near 2.4% of everything screened. Unless noted, the rule behind the calls is not given here.

`CCN(CC(=O)NCc1ccc(Cl)cc1)C(=O)CNS(=O)(=O)c1ccc(NC(C)=O)cc1` gave PfM18AAP inh inactive, PABP polyA inh inactive, MLLE-PAM2 inh 41 and eIF4H FP inh inactive.
`O=C(CN1C(=O)/C(=C2\SC(=S)N(CCS(=O)(=O)O)C2=O)c2ccccc21)Nc1cccc(Br)c1` gave PfM18AAP inh inactive, PABP polyA inh 53, MLLE-PAM2 inh inactive and eIF4H FP inh 93.
For O=C(O)/C=C/C(=O)Nc1ccc(NC(=O)c2ccccc2)c(Cl)c1 the results were eIF4E 4G PPI inactive, PfM18AAP inh inactive, PABP polyA inh inactive, MLLE-PAM2 inh inactive, eIF4H FP inh inactive and PERK inhibitor inactive.
O=C(Nc1nccs1)c1ccc(Br)o1 was read as eIF4E 4G PPI inactive, PfM18AAP inh inactive, PABP polyA inh inactive, MLLE-PAM2 inh inactive, eIF4H FP inh inactive and PERK inhibitor inactive.
For CCOC(=O)C1=NN(c2ccccc2)C(=O)C1 the results were eIF4E 4G PPI inactive, PfM18AAP inh inactive, PABP polyA inh inactive, MLLE-PAM2 inh inactive, eIF4H FP inh inactive and PERK inhibitor 2.9.
For S=c1[nH]ncn1/N=C/c1ccc(N2CCOCC2)cc1 the results were eIF4E 4G PPI inactive, PfM18AAP inh 31.0, PABP polyA inh inactive, MLLE-PAM2 inh inactive, eIF4H FP inh inactive and PERK inhibitor inactive.
For COCCNS(=O)(=O)c1ccc(C)c(C)c1C the results were eIF4E 4G PPI inactive, PfM18AAP inh inactive, PABP polyA inh inactive, MLLE-PAM2 inh inactive, eIF4H FP inh inactive and PERK inhibitor inactive.
Nc1cc(Cl)ccc1Nc1ccncc1 was read as PfM18AAP inh inactive, PABP polyA inh inactive, MLLE-PAM2 inh inactive and eIF4H FP inh inactive.
For CCOC(=O)c1c(C)[nH]c2cc(Br)c(O)cc12 the results were eIF4E 4G PPI inactive, PfM18AAP inh inactive, PABP polyA inh inactive, MLLE-PAM2 inh inactive, eIF4H FP inh inactive and PERK inhibitor inactive.
`CCOC(=O)c1c(OCC)[nH]c2c1cc(O)c1ccccc12` gave eIF4E 4G PPI inactive, PfM18AAP inh inactive, PABP polyA inh 109, MLLE-PAM2 inh inactive, eIF4H FP inh 72 and PERK inhibitor inactive.
Screening O=C1CCCCC1Sc1nnc(-c2ccc3c(c2)OCO3)o1 (centres undefined) returned eIF4E 4G PPI inactive, PfM18AAP inh inactive, PABP polyA inh 74, MLLE-PAM2 inh inactive, eIF4H FP inh 9.7 and PERK inhibitor inactive.
COc1ccc(NC(=S)NC(NC(=O)c2cccc(Cl)c2)C(Cl)(Cl)Cl)c([N+](=O)[O-])c1 (centres undefined) was read as eIF4E 4G PPI inactive, PfM18AAP inh inactive, PABP polyA inh inactive, MLLE-PAM2 inh 38, eIF4H FP inh inactive and PERK inhibitor inactive.
CN(C)S(=O)(=O)c1cccc(C(=O)N2CCc3ccccc32)c1 was read as eIF4E 4G PPI inactive, PfM18AAP inh inactive, PABP polyA inh inactive, MLLE-PAM2 inh inactive, eIF4H FP inh inactive and PERK inhibitor inactive.
CS(=O)(=O)N1N=C(c2ccco2)CC1c1ccco1 (centres undefined) was read as PfM18AAP inh inactive, PABP polyA inh 37, MLLE-PAM2 inh inactive and eIF4H FP inh 78.
COc1ccc(-n2c(CN3CCC(C(N)=O)CC3)nc3ccc([N+](=O)[O-])cc3c2=O)c(OC)c1 was read as eIF4E 4G PPI inactive, PfM18AAP inh inactive, PABP polyA inh inactive, MLLE-PAM2 inh inactive, eIF4H FP inh active and PERK inhibitor inactive.
CCCCn1c(NC(=O)c2ccco2)c(S(=O)(=O)c2ccc(C)cc2)c2nc3ccccc3nc21 was read as eIF4E 4G PPI inactive, PfM18AAP inh inactive, PABP polyA inh inactive, MLLE-PAM2 inh inactive, eIF4H FP inh inactive and PERK inhibitor inactive.
For Nc1cc(Cl)ccc1N1C(=O)CCC1=O the results were eIF4E 4G PPI inactive, PfM18AAP inh inactive, PABP polyA inh inactive, MLLE-PAM2 inh inactive, eIF4H FP inh inactive and PERK inhibitor inactive.
Screening N#Cc1c(-c2ccc(Cl)cc2)c(-c2ccc(Cl)cc2)nn(CCO)c1=O returned MLLE-PAM2 inh inactive.
For O=C(NC1CCCCC1)C1CCN(c2cnccn2)CC1 the results were eIF4E 4G PPI 40, PfM18AAP inh inactive, PABP polyA inh inactive, MLLE-PAM2 inh inactive, eIF4H FP inh inactive and PERK inhibitor inactive.
`Cc1ccc(S(=O)(=O)N/N=C/c2ccccc2O)cc1[N+](=O)[O-]` gave eIF4E 4G PPI inactive, PfM18AAP inh inactive, PABP polyA inh inactive, MLLE-PAM2 inh inactive, eIF4H FP inh inactive and PERK inhibitor inactive.

Assay outcomes as filed in PubChem BioAssay.
